High-throughput results from PubChem BioAssay.
This is a sample that favours compounds with a hit; in the whole collection about 19% have one here.
TGFb SMAD3 inh: inhibitors of TGF-b signaling; HepG2 CAGA-GFP TGF-b/SMAD3 reporter, GFP fluorescence, 18 h; TGF-beta stimulated, 500 pg/mL final; Potency, µM (titrated, usually from 46.1 µM), without a hit: top-dose activity, negative = inhibition, most hits filed as inhibitors; 410,000 compounds, 1.2% hits; further: potency means the concentration at half of the fitted maximal effect; on the % scale 0 is the no-effect control and ±100 the full control effect; nearly all actives have a fitted effect of over 65% in size
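First, reporter cells (HEPG2 CAGA-GFP) rested 2 h at 37 degrees C. Next, compounds were pinned in and TGF-beta added to 500 pg/mL final. After 18 h, GFP was imaged per cell and summed per well.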
S-ASM inh: blocks human secretory acid sphingomyelinase; P17405; placental ASM, HMU-PC fluorogenic substrate, 60 min; Potency, µM (top dose mostly 57.5 µM), for inactives: at the highest dose activity change, negative = inhibition, most hits filed as inhibitors; 340,000 compounds, 0.006% hits; further: potency means the concentration at half of the fitted maximal effect
Target sequence (P17405 47-631 limits assumed): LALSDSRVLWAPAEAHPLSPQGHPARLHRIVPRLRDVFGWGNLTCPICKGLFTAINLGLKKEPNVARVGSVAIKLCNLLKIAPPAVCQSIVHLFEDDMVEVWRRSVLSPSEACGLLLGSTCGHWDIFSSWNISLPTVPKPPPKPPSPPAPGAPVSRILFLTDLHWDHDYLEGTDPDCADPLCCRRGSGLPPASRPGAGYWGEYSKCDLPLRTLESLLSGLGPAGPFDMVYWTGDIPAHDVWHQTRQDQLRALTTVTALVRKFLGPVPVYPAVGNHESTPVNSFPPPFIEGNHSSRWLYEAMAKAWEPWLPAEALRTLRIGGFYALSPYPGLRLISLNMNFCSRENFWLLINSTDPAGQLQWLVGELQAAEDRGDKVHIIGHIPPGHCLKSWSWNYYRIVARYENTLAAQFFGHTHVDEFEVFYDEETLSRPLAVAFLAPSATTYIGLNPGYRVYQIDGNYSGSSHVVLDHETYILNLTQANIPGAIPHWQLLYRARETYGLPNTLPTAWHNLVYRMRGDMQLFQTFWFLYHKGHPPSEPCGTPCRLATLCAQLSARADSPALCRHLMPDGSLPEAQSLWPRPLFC
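Fluorogenic HMU-PC substrate (9 uM final) is turned over by placental ASM in 60 min at 37 C after a 10 min compound preincubation. Reaction ended by alkaline stop (pH 10), with fluorescence read at 386/447 nm.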
IL1B secr inh: inhibitors of inflammasome signaling (IL-1 beta secretion). THP-1 LPS/ATP IL-1B secretion, AlphaLISA, 16 h; hits give low values. activity change, % at 57.5 µM. 360,000 compounds, 4.7% hits; in the data active means activity change below about -50%; inconclusive means mostly about -30% to -49%; further: on the % scale 0 is the no-effect control and ±100 the full control effect
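Secreted IL-1B measured by AlphaLISA bead assay after 16 h compound exposure of THP-1 cells; compounds (final up to 57.5 uM) added 1 h before LPS (250 ng/mL) and ATP (1.25 mM) stimulation; lower signal means less secretion.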
TDP1 cell CPT: DT40-hTDP1 cell growth loss with CPT. chicken DT40 Tdp1-/-;hTDP1 cells + 20 nM CPT, ATP luminescence, 48 h. Potency, µM (titrated, usually from 46.2 µM), inactives show at the highest dose activity change, negative = growth inhibition, usual class: inhibitors. 420,000 compounds, 12% hits. AID 686979; further: potency means the concentration at half of the fitted maximal effect; on the % scale 0 is the no-effect control and ±100 the full control effect; nearly all actives have a fitted effect of over 55% in size
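Chicken DT40 Tdp1-/- cells stably complemented with human TDP1 were seeded at 400 cells/well in medium containing 20 nM camptothecin, exposed to pin-transferred compounds, and grown at 37 °C for at least 48 hr. Viability was read as ATP luminescence.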
TDP1 cell noCPT: qHTS for Inhibitors of human tyrosyl-DNA phosphodiesterase 1 (TDP1): qHTS in cells in absence of CPT | DT40 Tdp1-/- hTDP1 cells, no CPT, ATP luminescence, 48 h | Potency, µM (titrated, usually from 46.2 µM), for inactives: at the top dose activity change, negative = growth inhibition, actives largely listed as inhibitors | 420,000 compounds, 15% hits; further: potency means the concentration at half of the fitted maximal effect; on the % scale 0 is the no-effect control and ±100 the full control effect; nearly all actives have a fitted effect of over 55% in size
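DT40 Tdp1-/-;hTDP1 cells, no CPT (DMSO vehicle only), 400 cells/well; compounds pin-transferred; ≥48 hr, 37 °C; CellTiter-Glo 30 min RT dark, luminescence read.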
HepG2 tox: HepG2 cytotoxicity, counter-screen for TGF-b inhibitors; AID 588856; 410,000 compounds, 0.76% hits; Potency, µM (top dose mostly 46.1 µM), without a hit: at the top dose activity change, negative = cytotoxicity, most hits filed as cytotoxic; HepG2 CAGA-GFP viability, ATP luminescence, 18 h; further: potency means the concentration at half of the fitted maximal effect
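CellTiter-Glo luminescence gave cytotoxicity after 18 hours at 37 degrees C. The cells were HepG2 CAGA-GFP in 1% FBS DMEM, stimulated with 500 pg/mL TGF-beta after compound addition. %Activity was normalised to no-cell wells (complete cell-killing) and DMSO (no toxicity), and curves were fitted and classified.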
Numbers without * were called inactive; ? = inconclusive; . = no result shown. Unless noted, the call rests on the fitted dose curve; in most records, active means well fitted curve in the direction sought with a large enough effect; inconclusive means small, poorly fitted or top-dose-only effect, or another doubt; inactive means no such curve, though single readings can be large; an effect the other way counts as inactive or inconclusive.

SMILES	TGFb SMAD3 inh	S-ASM inh	IL1B secr inh	TDP1 cell CPT	TDP1 cell noCPT	HepG2 tox
O=C(CSCc1c(F)cccc1Cl)NCCc1ccccc1	-5%	8%	-4	-4%	-12%	-40%
O=C(CN1C(=O)NC2(CCCc3ccccc32)C1=O)N1CCc2ccccc2C1 (stereo not given)	-13%	4%	-5	?	21µM*	-22%
Cc1ccc(S(=O)(=O)N2CCOCC2)cc1C(=O)OCC(=O)NC1CCCC(C)C1C (stereo not given)	-9%	3%	20	15µM*	4.6µM*	-5%
Cc1ccccc1NC(=S)NNC(=O)c1ccco1	-1%	4%	14	-8%	22%	2%
Cc1ccc(C)c(Nc2nn3c(=O)c4ccc(C(=O)NCCC5=CCCCC5)cc4nc3s2)c1	?	.	.	6.5µM*	7.3µM*	-3%
O=C(CSc1ccc2ccccc2n1)Nc1ccc(N2CCOCC2)cc1	?	0%	18	22%	-12%	-4%
COc1ccc(S(=O)(=O)N(C)C[C@H]2Oc3c(NC(=O)C4CCCCC4)cccc3C(=O)N([C@H](C)CO)C[C@@H]2C)cc1	-9%	-1%	-21	?	23µM*	-2%
C=CCN1c2ccccc2[C@]23C[C@@H](C(=O)OC)N(C(=O)c4cc(C)oc4C)C2=NC(C(=O)OC)=C(C(=O)OC)[C@H]13	-28%	-3%	-65*	?	?	-17%
COc1ccc(Nc2nc(N)nc(CSC(=S)N3CCCCC3C)n2)cc1 (stereo not given)	-21%	-6%	-62*	?	18µM*	-22%
CC(C)c1ccc(NC(=O)CC2NCCNC2=O)cc1 (stereo not given)	-13%	.	.	3%	-14%	0%
CCOc1cc(N2CCOCC2)c(OCC)cc1NC(=O)CC12CC3CC(CC(C3)C1)C2	?	-7%	-10	13µM*	18µM*	-10%
COc1cc(CNS(=O)(=O)CCl)cc(OC)c1OC	3%	5%	26	3%	4%	9%
CC1CCCN(C(=O)NC2CC(=O)N(c3ccc4c(c3)OCCO4)C2)C1 (stereo not given)	0%	.	10	-14%	-7%	-2%
COc1ccc(CN2COc3ccc4c(C)cc(=O)oc4c3C2)cc1	10%	.	.	.	.	4%
Cc1c(Cl)cccc1N/C(=N/S(=O)(=O)c1cccs1)c1ccccc1	-27%	-4%	-24	-19%	?	-19%
Cc1ccc(S(=O)(=O)NCC(C)n2cncn2)cc1C (stereo not given)	18%	0%	3	9%	4%	-7%
O=C(CCNS(=O)(=O)c1ccc2c(c1)CCN2C(=O)C1CC1)Nc1ccc(Cl)cc1	-3%	.	.	10µM*	12µM*	-31%
NS(=O)(=O)c1cccc(NC(=O)CCSc2ccc(Cl)cc2)c1	?	-2%	20	?	12µM*	12%
COc1ccc(CN2CCC(CO)(CCOc3ccccc3)CC2)cc1C	-4%	0%	-72*	?	?	12%
CCOC(=O)CNC(=O)c1ccc2[nH]c3ccccc3c2c1	?	-5%	-63*	?	?	-25%
Cc1ccc(NC(=O)Cn2c(O)c(N=NC(N)=S)c3ccccc32)cc1	?	-1%	6	?	?	-44%
CCCCn1c(=NC(=O)c2ccco2)c(C(=O)OCC)cc2c(=O)n3ccccc3nc21	5%	452%	-5	?	23µM*	3%
